Most compounds without a hit are left out; they make up all but 17% or so of the library.
HepG2 viability: qHTS for Inhibitors of TGF-b: Cytotox Counterscreen; hit rate 0.76% among 410,000; HepG2 CAGA-GFP viability, ATP luminescence, 18 h; Potency, µM (top dose mostly 46.1 µM), usual class: cytotoxic; AID 588856, 2011
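HepG2 CAGA-GFP cells (1000/well, DMEM with 1% FBS) received compound, then TGF-beta at 500 pg/mL final, and were incubated 18 hours at 37 degrees C. Viability was read by CellTiter-Glo luminescence. Media-only wells were set as complete cell-killing and DMSO as no toxicity.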
S2 tox: Viability Counterscreen for Primary qHTS for Inhibitors of ATXN expression | S2 cells (HEK-293 line with an ATXN2-luciferase reporter) viability, CellTiter-Fluor protease fluorescence, 24 h | Potency, µM (top dose mostly 56.7 µM), usual class: cytotoxic | hit rate 0.49% among 400,000 | AID 651635, 2014; further: nearly all actives have a fitted effect of over 40% in size
DT40 TDP1 CPT: qHTS for Inhibitors of human tyrosyl-DNA phosphodiesterase 1 (TDP1): qHTS in cells in presence of CPT; chicken DT40 Tdp1-/-;hTDP1 cells + 20 nM CPT, ATP luminescence, 48 h; Potency, µM (doses to about 46.2 µM), hits mostly inhibitors; hit rate 12% among 420,000; AID 686979, 2013; further: nearly all actives have a fitted effect of over 55% in size
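Chicken DT40 Tdp1-/- cells stably complemented with human TDP1 were seeded at 400 cells/well in medium containing 20 nM camptothecin, exposed to pin-transferred compounds, and grown at 37 °C for at least 48 hr. Viability was read as ATP luminescence.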
DT40 TDP1 no CPT: qHTS for Inhibitors of human tyrosyl-DNA phosphodiesterase 1 (TDP1): qHTS in cells in absence of CPT | hit rate 15% among 420,000 | DT40 Tdp1-/- hTDP1 cells, no CPT, ATP luminescence, 48 h | AID 686978, 2013 | Potency, µM (series often up to 46.2 µM), usual class: inhibitors; further: nearly all actives have a fitted effect of over 55% in size
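Stably hTDP1-transfected Tdp1-null chicken DT40 cells were treated with library compounds minus camptothecin and grown for at least 48 hr at 37 °C, after which cellular ATP was quantified by luminescence.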
ATXN2 expr inh: Primary qHTS for Inhibitors of ATXN expression | Potency, µM (series often up to 57 µM), usual class: inhibitors | HEK-293 ATXN2-luciferase reporter, luminescence, 24 h | hit rate 0.72% among 360,000; further: nearly all actives have a fitted effect of over 55% in size
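qHTS (up to 57 uM final) was run with 24 h compound exposure of reporter cells at 37 °C. Each well was multiplexed: SteadyGlo luminescence measured ATXN2-luciferase expression after a fluorogenic Gly-Phe-AFC viability readout (25 uM final).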
TGFb SMAD3 inh: qHTS for Inhibitors of TGF-b; HepG2 CAGA-GFP TGF-b/SMAD3 reporter, GFP fluorescence, 18 h; TGF-beta stimulated, 500 pg/mL final; Potency, µM (highest dose often 46.1 µM), hits mostly inhibitors; hit rate 1.2% among 410,000; further: nearly all actives have a fitted effect of over 65% in size
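GFP signal (ex488/em500-530) from TGF-beta-stimulated HEPG2 CAGA-GFP cells, 500 pg/mL final, 18 h at 37 degrees C in DMEM plus 1% FBS, normalized to unstimulated and DMSO-stimulated controls.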
Of the large screens only hits and unclear results are named; the others gave an inactive call. The call rests on the fitted dose curve; in most records, active means well fitted curve in the direction sought with a large enough effect; inconclusive means small, poorly fitted or top-dose-only effect, or another doubt; inactive means no such curve, though single readings can be large; an effect the other way counts as inactive or inconclusive.

COc1ccc(C(=O)C[n+]2ccccc2C)cc1	DT40 TDP1 CPT 16µM, DT40 TDP1 no CPT 21µM
O=C(Nc1ccccc1OC(F)F)c1ccc(S(=O)(=O)N2CCOCC2)cc1	none
COc1ccccc1NC(=O)N1CCN(c2ccccc2F)CC1	none
Oc1ccc(Cc2ccc(Cl)cc2)c(O)c1	DT40 TDP1 CPT inconclusive, DT40 TDP1 no CPT inconclusive, TGFb SMAD3 inh inconclusive
CCN1CCN(c2ncnc3c2cnn3-c2cc(Cl)ccc2C)CC1	S2 tox inconclusive, DT40 TDP1 CPT inconclusive, DT40 TDP1 no CPT inconclusive
CCN1CCN(c2ccc(NC(=O)c3ccc4c(c3)[nH]c(=O)n4Cc3ccc(OC)cc3)cc2)CC1	S2 tox inconclusive, DT40 TDP1 CPT 23µM, DT40 TDP1 no CPT inconclusive, TGFb SMAD3 inh inconclusive
CCCc1nc2c3ccccc3ccn2c1Cc1cccc(F)c1	S2 tox inconclusive, DT40 TDP1 CPT inconclusive, DT40 TDP1 no CPT inconclusive, TGFb SMAD3 inh inconclusive
COc1ccc(-c2csc3ncnc(N4CCN(c5cccc(Cl)c5)CC4)c23)cc1	S2 tox inconclusive, DT40 TDP1 CPT inconclusive, DT40 TDP1 no CPT 16µM, ATXN2 expr inh inconclusive, TGFb SMAD3 inh inconclusive
COc1cc2c(C#CCCO)c(-c3ccc(C#N)cc3)oc(=O)c2cc1OC	DT40 TDP1 no CPT inconclusive, TGFb SMAD3 inh inconclusive (no result: S2 tox)
Cc1cccc(NC(=S)NNC(=S)NCc2ccccc2)c1	S2 tox inconclusive
O=C(C1=C(O)C(=O)N(CC2CCCO2)C1c1ccccc1Cl)c1ccco1 (stereo unspecified)	none
Cc1cccc(NC(=S)NN(Cc2ccccc2)c2ccccc2)c1C	DT40 TDP1 CPT 25µM, DT40 TDP1 no CPT 16µM
CCc1c(C)sc2nc3c(C(=O)N4CCOCC4)cc(C(=O)c4cc(F)ccc4O)cn3c(=O)c12	S2 tox inconclusive, DT40 TDP1 CPT 23µM, DT40 TDP1 no CPT 16µM, TGFb SMAD3 inh inconclusive
CCn1cc(C(=O)OCC(=O)OC2CC(C)CCC2C(C)C)c(=O)c2ccc(C)nc21 (stereo unspecified)	DT40 TDP1 CPT 18µM, DT40 TDP1 no CPT inconclusive, TGFb SMAD3 inh inconclusive
COc1cccc(-c2nc(C(=O)NCC3CCCO3)cc3c2[nH]c2ccccc23)c1 (stereo unspecified)	DT40 TDP1 CPT 2.6µM, DT40 TDP1 no CPT 2.3µM, ATXN2 expr inh inconclusive (no result: S2 tox)
COc1ccc(N(CC(=O)Nc2cc(Cl)ccc2OC)S(=O)(=O)c2c(C)noc2C)cc1	S2 tox inconclusive, DT40 TDP1 CPT 3.3µM, DT40 TDP1 no CPT 4.1µM, ATXN2 expr inh inconclusive
Cc1ccc(NC(=S)N(Cc2ccccc2)Cc2cccs2)c(C)c1	none (no result: ATXN2 expr inh)
CN(CCOc1ccccc1)CC(=O)Nc1ccc(Br)cc1F	DT40 TDP1 CPT inconclusive, DT40 TDP1 no CPT 16.4µM
CCOC(=O)c1sc(N(Cc2ccccc2)C(=O)COC(=O)c2ccc(O)cc2)nc1C	DT40 TDP1 CPT 9.2µM, DT40 TDP1 no CPT 5.8µM, ATXN2 expr inh inconclusive, TGFb SMAD3 inh 13µM
N[C@@H](Cn1ccc(=O)n(Cc2ccccc2C(=O)O)c1=O)C(=O)O	none (no result: HepG2 viability, S2 tox, ATXN2 expr inh, TGFb SMAD3 inh)
O=C(/C=C/c1ccccc1Cl)Nc1ccncc1	DT40 TDP1 CPT inconclusive, DT40 TDP1 no CPT inconclusive
CCc1ccccc1NC(=O)CC(C)n1nc(C)cc1C (stereo unspecified)	none
COc1ccc(C(=O)N2CCC(C(=O)N3CCN(c4ccc(OC)cc4)CC3)CC2)cc1	DT40 TDP1 CPT inconclusive, DT40 TDP1 no CPT inconclusive
CC(=O)/C(=N\Nc1ccc(C)cc1)Sc1nncn1C	none
C=CCn1c(O)c(N=Nc2ccccc2C)c2ccccc21	DT40 TDP1 CPT 18.4µM, DT40 TDP1 no CPT inconclusive
c1cc2c3c(cccc3c1)NC1(CCCCC1)N2	S2 tox inconclusive, DT40 TDP1 CPT 18µM, DT40 TDP1 no CPT 18µM
Cc1cc(C)c2nc(NC(=O)c3ccc(OCC4CCCO4)cc3)sc2c1 (stereo unspecified)	S2 tox inconclusive, DT40 TDP1 CPT inconclusive, DT40 TDP1 no CPT 21µM (no result: ATXN2 expr inh)
COc1ccccc1CNC(=O)C(CC(C)C)N1Cc2ccccc2C1=O (stereo unspecified)	DT40 TDP1 CPT 9.2µM, DT40 TDP1 no CPT 21µM (no result: S2 tox, ATXN2 expr inh)

High-throughput results deposited in PubChem by National Center for Advancing Translational Sciences (NCATS).
